# Laboratory results as given in PubChem BioAssay AID1456 (Vanderbilt High Throughput Screening Facility, 2008).
# Out of some 190,000 compounds screened, about 4,100 (2.2%) were called active. Many of the other results were omitted from the sample, so actives are more common in it than they were. Unmarked numbers belong to inactive results.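 Rule for the calls: active = thallium flux slope and its plate-corrected score both differing from the plate sample mean at a set confidence after two filtering rounds, in either direction; inactive = the rest.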
# Molecular target: Solute carrier family 12 member 5 (Homo sapiens) (UniProt Q9H2X9)
# Sequence (Q9H2X9 whole entry, looked up): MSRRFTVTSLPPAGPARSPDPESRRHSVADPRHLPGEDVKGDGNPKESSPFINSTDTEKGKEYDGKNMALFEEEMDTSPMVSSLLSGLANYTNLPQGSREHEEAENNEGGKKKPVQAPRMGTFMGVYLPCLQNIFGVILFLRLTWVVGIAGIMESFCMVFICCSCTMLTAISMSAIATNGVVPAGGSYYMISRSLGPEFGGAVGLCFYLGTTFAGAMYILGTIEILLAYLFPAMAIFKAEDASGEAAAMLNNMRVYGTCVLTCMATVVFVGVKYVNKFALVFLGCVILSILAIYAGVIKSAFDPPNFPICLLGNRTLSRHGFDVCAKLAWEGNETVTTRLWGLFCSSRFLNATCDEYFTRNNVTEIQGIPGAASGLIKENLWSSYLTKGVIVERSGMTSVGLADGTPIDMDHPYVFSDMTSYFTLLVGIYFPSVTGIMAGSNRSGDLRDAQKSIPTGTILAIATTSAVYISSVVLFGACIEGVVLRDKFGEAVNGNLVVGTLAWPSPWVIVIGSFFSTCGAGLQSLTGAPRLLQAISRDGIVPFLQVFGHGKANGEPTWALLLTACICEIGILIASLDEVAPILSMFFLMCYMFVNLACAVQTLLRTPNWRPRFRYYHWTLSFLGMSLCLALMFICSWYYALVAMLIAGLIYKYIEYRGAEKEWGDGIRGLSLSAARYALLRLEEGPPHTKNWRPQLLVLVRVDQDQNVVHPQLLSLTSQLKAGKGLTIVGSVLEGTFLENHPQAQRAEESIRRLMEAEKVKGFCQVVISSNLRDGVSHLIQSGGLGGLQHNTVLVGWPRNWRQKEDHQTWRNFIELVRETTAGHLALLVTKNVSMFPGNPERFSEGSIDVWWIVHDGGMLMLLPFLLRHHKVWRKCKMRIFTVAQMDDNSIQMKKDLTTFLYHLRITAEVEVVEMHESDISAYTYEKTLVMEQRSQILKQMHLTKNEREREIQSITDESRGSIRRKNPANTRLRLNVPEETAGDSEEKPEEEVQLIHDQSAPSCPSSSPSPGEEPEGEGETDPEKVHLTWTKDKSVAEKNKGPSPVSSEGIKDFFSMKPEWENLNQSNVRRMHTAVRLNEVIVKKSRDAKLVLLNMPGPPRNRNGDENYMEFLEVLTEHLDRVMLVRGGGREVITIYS
# Assay: KCC2 cotransporter modulators, thallium flux, primary screen, cell-based, HEK293 KCC2, FluoZin-2 fluorescence, MLSMR (AID 1456);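 note: slope of fluorescence scaled to starting intensity during 10 to 20 s after thallium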
# Conditions: KCC2 cells, thallium flux FluoZin-2 fluorescence; at 10 µM
row,SMILES,B-score of Tl+ flux slope (higher = more flux/activation; lower = inhibition)
1,O=C(C1CCN(c2nnc(-n3cccc3)s2)CC1)N1CCc2ccccc2C1,-3.67 (active)
2,COc1ccc(Cl)cc1S(=O)(=O)N1CCC(O)(c2ccc(Cl)cc2)CC1,-0.0293
3,CS(=O)(=O)c1ccc(Cl)c(NC(=O)Nc2ccccc2)c1,-0.0556
4,Cn1c(CNc2nc(-c3ccccc3)cs2)nnc1SCC(=O)c1ccccc1,-4.57 (active)
5,O=C(CN1C(=O)/C(=C/c2ccccc2F)Sc2ccccc21)NCc1cccnc1,-1.86
6,CCOC(=O)NNC(=O)c1ccc(Cl)cc1,0.095
7,C=CCNC(=O)CSc1nc2scc(-c3ccco3)c2c(=O)n1CC=C,-0.677
8,O=[N+]([O-])c1cccc2ncccc12,-1.11
9,COc1cccc(CNC(=O)c2n[nH]c3ccccc23)c1,-0.482
10,COc1ccc(C2/C=C\CN(CC(C)C)CC(=O)N2Cc2ccc(F)cc2)cc1 (stereo not drawn),-1.57
11,CCC(C)[C@@H](C(=O)N1CCNCC1)n1cc(CCCCN)nn1 (stereo partly drawn),0.0703
12,C/C(=N\NC(=O)CC(C)C)c1c(C(F)(F)F)[nH]n(-c2nc3ccccc3s2)c1=O,-1.82
13,CCOC(=O)C1CCN(C(=O)Nc2ccc(C)c(Cl)c2)CC1,0.0935
14,COc1cc(OC)cc(/C(N)=N/O)c1,-0.654
15,COc1cc2c(cc1OC)C(/C=C/c1ccco1)=NCC2,-1.64
16,COc1cccc2sc(NNC(=O)c3nc4ccccc4s3)nc12,92.4 (active)
17,CSCCC(Nc1nc2ccccc2s1)C(=O)O (stereo not drawn),0.0417
18,Cc1nnc(Nc2ccccc2F)s1,-0.881
19,CCOC(=O)N1CCN(CC(=O)Nc2cc(C)nn2-c2nc3ccccc3s2)CC1,-0.634
20,O=C1CSC(=S)N1/N=C/c1ccc(O)c([N+](=O)[O-])c1,0.571
21,CCCc1ccc(OCC(=O)NNC(=S)NC(=O)c2ccco2)cc1,28.4 (active)
22,COc1ccccc1-n1cnc2cc(C(=O)NCC3CCCO3)ccc21 (stereo not drawn),0.84
23,O=C(Nc1ccccc1)Nc1nc2ccccc2s1,0.018
24,NNC(=O)c1cccc(COCC(F)(F)C(F)F)c1,-0.618
25,COc1ccnc(Oc2ccccc2)c1-c1ncn[nH]1,0.306

row,SMILES,B-score of Tl+ flux slope (higher = more flux/activation; lower = inhibition)
1,CCn1c(=O)cc(OCC(=O)NCCCN2CCN(c3cccc(Cl)c3)CC2)c2ccccc21,-4.58
2,O=C(CN1CCCC1)N1CCN(c2ccccc2)CC1,0.962
3,O=C(CSc1nnc(-c2cccs2)n1Cc1ccco1)c1ccc2c(c1)OCO2,-2.4
4,Cc1nc2ccccc2cc1C(=O)N/N=C/c1ccc([N+](=O)[O-])cc1,-1.83
5,Cc1nnc(SC(C(=O)c2ccccc2)c2ccccc2)[nH]c1=O (stereo not drawn),-0.235
6,Cc1nn(-c2ccccc2)c(=O)c2noc(C)c12,-0.0422
7,CN1CCC(=NNC(=O)CN(c2cccc(Cl)c2)S(C)(=O)=O)CC1,0.643
8,O=C(NCCCN1CCOCC1)c1ccc(N2CCCC2)c([N+](=O)[O-])c1,-0.0166
9,Cc1csc(=Nc2ccccc2)n1CCO,0.00145
10,C/C=C(\C)C(=O)N1CC2(CC(c3cccc(NC(=O)CCCCC)c3)=NO2)C[C@@H]1C(N)=O (stereo partly drawn),-0.00449
11,CCN(CC)C(=O)CS(=O)CC(=O)Nc1cc(OCCOC)c(Cl)cc1Cl (stereo not drawn),-0.00564
12,COc1cccc(CNC(=O)Cc2csc(Nc3nc(=S)[nH]c4ccccc34)n2)c1,16.7 (active)
13,S=c1[nH]nc(-c2cc(-c3ccccc3)n[nH]2)n1/N=C/c1c2ccccc2cc2ccccc12,-1.01
14,Cc1csc(NC(=O)CSc2ccc(-c3ccc(F)cc3)nn2)n1,-4.45
15,CCOC(=O)c1cn(CC)c2cc(F)c(F)cc2c1=O,-0.139
16,COc1ccc(-c2cn(-c3ccc(OC)cc3)c(=S)[nH]2)cc1,8.53 (active)
17,N#Cc1nc(Cc2ccccc2)oc1NCCc1ccccc1,-4.49 (active)
18,CCCCn1c(=S)[nH]c2cc(S(=O)(=O)N3CCCCC3)ccc21,0.854
19,CCN(CC(=O)Nc1ccc(S(=O)(=O)N2CCCC2)cc1)CC(=O)Nc1cccc(OC)c1,-0.0112
20,COc1cc(C(=O)Nc2nccs2)cc(OC)c1OC,0.128
21,Cc1cs/c(=N\N=C\c2ccc(O)cc2)n1Cc1ccco1,-4.66 (active)
22,COc1cccc(N2C(=O)CC(N3CCc4ccccc4C3)C2=O)c1 (stereo not drawn),0.0221
23,O=C(Nc1nc(-c2ccncc2)cs1)C1COc2ccccc2O1 (stereo not drawn),-0.139
24,O=C(NN1C(=O)C2C(C1=O)C1C=CC2C12CC2)c1ccccc1Cl (stereo not drawn),0.716
25,CCOC(=O)C1=C(NC(=S)NC(=O)c2ccccc2)c2ccccc2CC1(C)C,3.94 (active)

row,SMILES,B-score of Tl+ flux slope (higher = more flux/activation; lower = inhibition)
1,COc1ccc(C(=O)N/N=C(\C)CC(=O)Nc2ccc(Cl)cn2)cc1,-0.466
2,Cc1nc(COc2cccc(Cl)c2)sc1C(=O)/C=C/N(C)C,-0.976
3,COc1cc(/C=C2/C(=O)ON=C2C)ccc1OCc1cccc(F)c1,0.0292
4,S=c1ccc2ccccc2[nH]1,29.1 (active)
5,COC(=O)c1ccc(COc2cc([N+](=O)[O-])cc3cccnc23)cc1,0.95
6,COCc1cc(=O)[nH]c(SC)n1,-0.453
7,O=C(CSc1nnc(-c2cccs2)n1-c1ccccc1)N1CCN(C(=O)c2ccco2)CC1,0.0437
8,CN(Cc1cccc2ncccc12)C(=O)CC1C(=O)NCCN1Cc1ccc(F)cc1 (stereo not drawn),-0.00882
9,CSC1=NCCN1C(=O)Cc1cccc2ccccc12,0.183
10,CCOc1ccc(NC(=S)N2CCCCCC2)cc1,-0.294
11,CC(=O)Oc1ccccc1C(=O)Nc1ncc([N+](=O)[O-])s1,-3 (active)
12,COc1ccc(-c2nc(CS(=O)CC(=O)NCc3ccccn3)c(C)o2)cc1 (stereo not drawn),1.46
13,CCOc1ccc(C2NC(=S)NC3=C2CCc2ccccc23)cc1 (stereo not drawn),0.359
14,CCOC(=O)c1cccnc1NC(=O)c1ccncc1,0.477
15,c1ccc2c(CSCc3nc4ccccc4[nH]3)cccc2c1,-2.07
16,COc1ccc(OC)c2sc(NC(=O)C3COc4ccccc4O3)nc12 (stereo not drawn),-1.33
17,Cc1ccc(-c2noc(CN3CCN(Cc4ccccc4)CC3)n2)cc1,-2.45 (active)
18,CCOC(=O)c1c(C)oc(C)c(C(=O)OCC)c1=O,-0.18
19,COc1ccc(C(=O)NNC(=S)NC(=O)c2ccccc2[N+](=O)[O-])cc1,1.61
20,S=c1[nH]nc(Nc2ccccc2)s1,-8.06 (active)
21,COCCNc1nc(-n2nc(C)cc2C)nc2sc3c(c12)CCCC3,-4.01 (active)
22,Cc1cc(C)cc(NC(=O)Cn2cnc3c(nnn3Cc3ccc(F)cc3)c2=O)c1,0.19
23,Cc1ccc(NCc2n[nH]c(=S)n2-c2ccccc2)cc1Cl,20.1 (active)
24,O=C(NNS(=O)(=O)c1ccccc1)c1cnn(-c2ccc(Cl)cc2)c1C(F)(F)F,0.887
25,CCN(CC)CCCSc1nc2ccccc2s1,-0.568

row,SMILES,B-score of Tl+ flux slope (higher = more flux/activation; lower = inhibition)
1,CC(C)CNC(=S)NC(=O)c1ccc(Cl)cc1,33 (active)
2,O=C(CCCn1c(=O)[nH]c2cc(Cl)ccc2c1=O)NCCN1CCN(c2ccccc2)CC1,-1.09
3,OCCCC1CCCCN1Cc1nc(Cc2ccccc2Cl)no1 (stereo not drawn),-0.7
4,CNC(=S)NNC(=O)c1ccc(N(C)C)cc1,0.736
5,CCN(CC)CCCN=Cc1c(O)n(-c2ccc(C)cc2)c(=O)c2ccccc12,-0.624
6,Cc1nn(-c2ccccc2)c2sc(C(=O)N(Cc3ccco3)C(C)C(=O)NC(C)(C)C)cc12 (stereo not drawn),8.53 (active)
7,Cc1cccc(-n2c(=O)c3c(C)c(C)sc3n(CC(N)=O)c2=O)c1,0.771
8,CC1CN(/C=C/C(=O)C(F)(F)F)CC(C)O1 (stereo not drawn),1.01
9,CC(=O)NC(=S)NNC(=O)c1ccc(Br)cc1,5.47 (active)
10,Cc1ccc(-c2n[nH]c(=S)n2/N=C/c2cc3c(cc2[N+](=O)[O-])OCO3)cc1,0.106
11,CCc1ccc(NC(=O)N[C@H](C(=O)O)C(C)CC)cc1 (stereo partly drawn),1.5
12,O=c1oc2ccccc2cc1-c1cn(-c2ccccc2)c(=S)[nH]1,7.21 (active)
13,Cc1cc([N+](=O)[O-])nn1Cc1ccc(F)cc1,-0.826
14,Cc1ccc(NC(=S)N/N=C2/CCCc3c(C)cc(C)cc32)cc1,0.076
15,O=C1c2cccc3c([N+](=O)[O-])ccc(c23)C(=O)N1CC1CCCO1 (stereo not drawn),-3.38
16,O=C(Cn1cnc2ccccc2c1=O)Nc1cccc(S(=O)(=O)N2CCCCC2)c1,0.0725
17,COc1ccc(NC(=O)N2CCC(Cc3ccccc3)CC2)cc1,-5.5 (active)
18,O=C(Nc1ccn(Cc2ccccc2)n1)c1n[nH]c([N+](=O)[O-])c1Cl,-5.21
19,Cn1nccc1NS(=O)(=O)c1ccc(F)cc1,0.158
20,N#Cc1ccc(C(=O)Nc2cccc3cccnc23)c(F)c1,0.429
21,Cc1nnc2n1N=C(c1ccc3c(c1)NC(=O)CO3)CS2,-0.931
22,C[C@@H](C(=O)N1CCNCC1)n1cc(CCC(=O)O)nn1,1.43
23,Cc1ccc(N2C(=O)CN=C2Nc2nc(C)cc(C)n2)cc1,0.73
